# High-throughput results (PubChem)
# HCV inh: HCV inhibition; Huh7.5.1 HCVcc-Cre infection, luciferase reporter, 44 h; Potency, µM (highest dose often 41.8 µM), without a hit: at the top dose activity change, negative = inhibition, actives largely listed as inhibitors; 340,000 compounds, 3.4% hits; AID 651820; active = well fitted inhibition curve with a large enough effect; inconclusive = small, poorly fitted or top-dose-only effect, or another doubt; inactive = no such curve, though single readings can be large or run the other way; note: potency is the fitted concentration of half-maximal effect
#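 Infectious HCV cell culture screen: compound-treated cells (1,000/well, pre-plated 4 h) are infected with HCVcc-Cre at roughly 0.5 moi and grown 44 h. Infection is quantified by luciferase signal after 15 min substrate incubation at room temperature.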
# Vaccinia Venus: vaccinia inhibition (Venus reporter) | Vaccinia virus Venus reporter expression, fluorescence | Potency, µM (highest dose often 36.5 µM), without a hit: at the top dose activity change, negative = inhibition, hits mostly inhibitors | 330,000 compounds, 0.46% hits | AID 720580; calls by dose curve; tested in A549 cells; note: potency is the fitted concentration of half-maximal effect; nearly all actives have a fitted effect of over 30% in size
# Vaccinia mCherry: vaccinia inhibition (mCherry reporter); Vaccinia virus mCherry reporter infection, fluorescence; Potency, µM (titrated, usually from 36.5 µM), for inactives: at the top dose activity change, negative = inhibition, most hits filed as inhibitors; 310,000 compounds, 0.63% hits; calls by dose curve; tested in A549 cells; note: potency is the fitted concentration of half-maximal effect; nearly all actives have a fitted effect of over 35% in size
# LASV entry inh: Lassa virus entry inhibition; Lassa virus pseudotype entry inhibition, cell reporter; Potency, µM (series often up to 37.9 µM), without a hit: at the highest dose activity change, negative = inhibition, usual class: inhibitors; 300,000 compounds, 1.2% hits; AID 540256; calls by dose curve; tested in HEK293 cells; note: potency is the fitted concentration of half-maximal effect; nearly all actives have a fitted effect of over 50% in size
# HCMV antiviral: human cytomegalovirus inhibition; activity change, negative = inhibition, % at 57.5 µM; HFF cells, HCMV-luciferase reporter, 72 h; active compounds read low; 410,000 compounds, 4.5% hits; in the data active = activity change below about -60%; inconclusive = no clear call, values can overlap the other calls; inactive = above about -39%
#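 Screen run at 2 compound doses on HFFs infected with reporter HCMV, MOI 1 PFU/cell. Luciferase activity from cell lysates at 72 h post infection gave inhibition relative to buffer-only and Salinomycin wells.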
# Marburg entry inh: blocks Marburg virus binding to or entry into cells | Marburg virus pseudotyped entry inhibition, cell reporter | Potency, µM (highest dose often 37.8 µM), without a hit: at the top dose activity change, negative = inhibition, hits mostly inhibitors | 300,000 compounds, 1.8% hits | AID 540276; calls by dose curve; tested in HEK293 cells; note: potency is the fitted concentration of half-maximal effect
# An asterisk follows results filed as active; i = inactive; u = inconclusive; x = no result shown; + = active, no number; ! = a repeat was not active; [ ] = another dose, or the depositor's remark. Only some compounds are listed: those with a hit (about 7.8% of all), similar ones and a draw of the others. % is set by controls: 0 for no effect and ±100 for the full control effect.
SMILES,HCV inh,Vaccinia Venus,Vaccinia mCherry,LASV entry inh,HCMV antiviral,Marburg entry inh
CCOc1ccc(S(=O)(=O)c2c(C(=O)c3ccccc3)cnc3cc4c(cc23)OCCO4)cc1,2.3%,-19.0%,u,-8.5%,-75.9*,u
Cc1cccc(N2CCN(C(=O)C3CCN(S(=O)(=O)c4c(C)noc4C)CC3)CC2)c1C,12.6µM*,-12.4%,-15.3%,-5.0%[46.1 µM],-21.9,-10.2%[46.1 µM]
Cn1cnc(S(=O)(=O)N2CCC(C(=O)N3CCN(c4ccccc4F)CC3)CC2)c1,x,-4.4%,-8.6%,u,-15.9,x
CCN(CC)S(=O)(=O)c1ccc(C(=O)NCC2CCCCC2)cc1,5.4%,-12.4%,-2.0%,7.08µM*,-2.7,-0.2%[46.1 µM]
N=c1ccn(Cc2ccc(Cl)cc2)cc1,1.12µM*,u,x,u,-92.7*,u
CCN(CC)CCOC(=O)c1ccc(NC(=O)c2cc3c(s2)-c2ccccc2OC3)cc1,x,u,u,x,-11.5,u
O=C(COC(=O)Cc1ccc(Br)cc1)NCC1CCCCC1,17.9%,-21.7%,i,25.1%[46.1 µM],u,5.0%[46.1 µM]
NS(=O)(=O)c1ccc(N/N=C/c2ccc(O)c(O)c2O)c([N+](=O)[O-])c1,-18.6%,-4.5%,u,-21.3%,-26.5,u
CCn1ccnc1CN(C)Cc1cn[nH]c1-c1ccc(OC)c(F)c1,10.8%,-14.5%,i,14.0%[46.1 µM],-72.1*,7.8%[46.1 µM]
COc1ccc(CNC(=O)c2cc3cc(OC)ccc3oc2=O)cc1,u,-21.4%,-26.4%,u,-104.1*!,u
CN(N=Cc1ccc([N+](=O)[O-])cc1)c1ccccn1,x,-2.1%,-8.2%,x,-69.8*,x
Cc1ccc2c(c1)/C(=C/c1ccco1)C(=O)N2,11.2µM*,-20.8%,-24.7%,-26.9%[46.1 µM],19.3,u
CCN(CC)c1ccc(S(=O)(=O)N(CC)CC)cc1NC(=O)C1CCCC1,u,-13.5%,-1.7%,7.94µM*,11.7,u
COC(=O)C1=NNC(C(=O)c2ccco2)C1c1ccccc1 (stereo not given),-8.1%,x,x,-0.6%,-16.6,-2.1%
Oc1ccc(-c2cn3ccccc3n2)cc1,0.6%,x,x,x,72.3,x
O=C(c1ccc(Br)cc1)c1sc(N2CCOCC2)nc1-c1ccccc1,7.94µM*,-7.4%,-2.8%,u,42.5,u
COCc1c(C(=O)N2CCN(C)CC2)cnn1-c1ncc2c(n1)-c1ccccc1CCC2,x,-12.4%,-24.3%,x,x,x
C[n+]1c2n(c3ccccc31)N=C(c1cc(C(C)(C)C)c(O)c(C(C)(C)C)c1)CS2,u,10µM*,u,u,-100.7*,11.2µM*
COc1ccccc1C(c1nnnn1C(C)(C)C)N1CCN(Cc2ccncc2)CC1 (stereo not given),-0.5%,-2.9%,i,-0.8%,-27.2,u
CN(C)/N=C/c1ccc(P(c2ccc(/C=N/N(C)C)o2)c2ccc(/C=N/N(C)C)o2)o1,u,-6.2%,-24.1%,u,-61.9*,u
Cc1c(C(=O)NCCc2ccccc2)cccc1-n1cnc2cccnc21,x,-7.7%,-7.6%,29.2%[46.1 µM],0.0,x
CCc1ccc(C(=O)Cn2ncc(Cl)c(Cl)c2=O)cc1,u,4.2%,x,u,-106.9*,u
CCCCn1c(=N)c(S(=O)(=O)c2ccc(C)cc2)cc2c(=O)n3cc(C)ccc3nc21,x,-8.6%,-13.9%,5.1%[46.1 µM],17.3,x
CCC[C@H]1[C@@H](NC(=O)Nc2ccc(OC)cc2)CC[C@@]23CCCN2C(=O)CCC[C@@H]13,x,x,x,x,-1.9,x
Cc1ccc(C)c(-c2cc(C(=O)Nc3cccc(C(=O)O)c3)c3ccccc3n2)c1,1.8%,-6.6%,-3.9%,18.6%,-14.8,12.4%[46.1 µM]
SMILES,HCV inh,Vaccinia Venus,Vaccinia mCherry,LASV entry inh,HCMV antiviral,Marburg entry inh
Cc1ccc(SCC(=O)Nc2ccccc2C(=O)N2CCOCC2)cc1,19.2%,-4.4%,i,-3.3%,-70.9*,u
O=C1Nc2ccccc2/C1=C/C(=O)c1cccs1,u,-16.9%,-4.7%,-14.6%,-95.0*,u
COc1cccc(C(C)(O)c2nc(-c3ccc(OC)nc3)cs2)c1 (stereo not given),x,-12.6%,i,x,-61.7*,x
Clc1ccc(-c2csc(N/N=C/c3cccnc3)n2)c(Cl)c1,u,-12.9%,-15.4%,7.31µM*,-63.4*,u
O=C(Nc1ccc(Cl)c([N+](=O)[O-])c1)c1ccc(NCCCN2CCOCC2)c([N+](=O)[O-])c1,2.24µM*,x,x,-2.1%,-20.5,6.51µM*
CCOc1ccc(-n2ccnc2SCC(=O)Nc2cccc3ccccc23)cc1,x,-9.2%,i,3.0%[46.1 µM],u,x
CC(C)CCN(CCC(C)C)CC(O)Cn1c2ccccc2c(=O)c2ccccc21 (stereo not given),u,x,x,x,8.1,x
CC(C)(C)c1csc(NNC(=O)c2ccc(Br)cc2)n1,u,u,u,u,-97.3*,u
COC1=C(C)C(=O)c2c(c(COC(N)=O)c3n2C[C@@H]2[C@@H]3N2C)C1=O (stereo not given in full),x,11.2µM*,-27.7%,x,x,x
COc1ccc(CNc2nccs2)cc1OC,-19.2%,-9.6%,i,0.6%,8.5,3.3%
Cc1nc2ccc(NC(=O)c3ccc(Cl)c(NC(=O)c4cccs4)c3)cc2s1,10µM*,-12.3%,x,-29.4%,-2.7,u
O=C1c2[nH]nc(-c3ccccc3O)c2C(c2ccc(F)cc2)N1Cc1ccco1 (stereo not given),-1.3%,x,x,8.2µM*,-34.9,u
Cc1ccc(CCN2CC(C(=O)NC(C)C)CC2=O)cc1 (stereo not given),19.9%,-1.7%,i,-1.0%[46.1 µM],-61.1*,27.8%[46.1 µM]
Cc1c(N=C2N=C(NC(=O)c3cccs3)c3ccccc32)c(=O)n(-c2ccccc2)n1C,10µM*,-5.7%,-19.0%,u,18.5,u
COC(=O)c1ccc(CNC(=O)c2sccc2-c2ccccc2)cc1,u,-9.2%,-10.4%,u,-11.2,u
O=C1C(C=Nc2ccc(F)cc2)=C(O)c2ccccc21,3.1%,-1.8%,-3.2%,u,12.8,8.8%[46.1 µM]
Cc1cccc(C(=O)Nc2cccc(OCc3cc(=O)n4cccc(C)c4n3)c2)c1,x,-22.8%,-18.6%,4.2%[46.1 µM],-24.1,x
CCOCC(=O)Nc1c(C(=O)Nc2ccc3c(c2)OCCO3)oc2ccccc12,u,-15.6%,u,u,-95.8*,u
COc1ccc(-c2csc(Nc3cc(C)ccn3)n2)cc1C,12.6µM*,x,x,x,u,x
O=C(NCCN1CCOCC1)c1cnn(-c2ncc3c(n2)-c2ccccc2CC3)c1C1CC1,x,-7.6%,-11.7%,x,x,x
CCOC(=O)COc1ccc2c(C#N)c3ccccn3c2c1,-18.5%,x,x,-0.7%,-31.7,3.0%
Cc1cc(C)c(NC(=O)c2cc(S(=O)(=O)N3CCC4(CC3)OCCO4)ccc2F)c(C)c1,x,-1.6%,-3.3%,9.9%[46.1 µM],-20.5,x
O=C1CCCC(=O)C1C(=O)c1ccc(C(F)(F)F)cc1[N+](=O)[O-],x,x,x,x,1.6,x
Cc1ccc2oc(C(=O)N(Cc3sccc3C)C3CCS(=O)(=O)C3)c(C)c2c1 (stereo not given),x,-16.5%,i,u,8.1,3.16µM*
